Source: the supplement of paper PMC8728848
About 410 targets per protein were measured; listed, in parts, are those with the strongest signals and a random draw of the rest.

Key:
Test in all cases: glycan array binding signal (z-score within array); higher = stronger binding
Conditions in all cases: glycan notation: IUPAC condensed, linker removed
[1] = biological target: GlcNAc(a1-4)Gal(b1-4)GlcNAc(b1-3)Gal(b1-4)GlcNAc(b1-3)Gal(b1-4)GlcNAc
In short: (§1)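 Columns mapping to the same glycan were averaged after glycan names were converted to IUPAC-condensed notation. The data come from 3228 arrays in the Consortium for Functional Glycomics database, limited to those with an available protein sequence. Binding is reported as a within-array Z-score averaged across arrays of one protein sequence and across linkers.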

[2] = biological target: GlcNAc(a1-4)Gal(b1-4)GlcNAc(b1-3)Gal(b1-4)[Fuc(a1-3)]GlcNAc(b1-3)Gal(b1-4)[Fuc(a1-3)]GlcNAc
In short: as §1

[3] = biological target: GlcNAc(b1-2)Man(a1-3)[GlcNAc(b1-4)][GlcNAc(b1-2)Man(a1-6)]Man(b1-4)GlcNAc(b1-4)[Fuc(a1-6)]GlcNAc
In short: as §1

[4] = biological target: GlcNAc(b1-3)Gal(b1-4)GlcNAc
In short: as §1

[5] = biological target: GlcNAc(b1-3)Gal(b1-4)GlcNAc(b1-3)Gal(b1-4)GlcNAc(b1-2)Man(a1-3)[GlcNAc(b1-3)Gal(b1-4)GlcNAc(b1-3)Gal(b1-4)GlcNAc(b1-2)Man(a1-6)]Man(b1-4)GlcNAc(b1-4)GlcNAc
In short: as §1

[6] = biological target: GlcNAc(b1-3)Gal(b1-4)GlcNAc(b1-3)Gal(b1-4)GlcNAc(b1-2)Man(a1-3)[GlcNAc(b1-3)Gal(b1-4)GlcNAc(b1-3)Gal(b1-4)GlcNAc(b1-2)Man(a1-6)]Man(b1-4)GlcNAc(b1-4)[Fuc(a1-6)]GlcNAc
In short: as §1

[7] = biological target: GlcNAc(b1-3)Gal(b1-4)GlcNAc(b1-3)Gal(b1-4)GlcNAc(b1-3)Gal(b1-4)GlcNAc(b1-2)Man(a1-3)[GlcNAc(b1-3)Gal(b1-4)GlcNAc(b1-3)Gal(b1-4)GlcNAc(b1-3)Gal(b1-4)GlcNAc(b1-2)Man(a1-6)]Man(b1-4)GlcNAc(b1-4)[Fuc(a1-6)]GlcNAc
In short: as §1

[8] = biological target: GlcNAc(b1-3)Gal(b1-4)GlcNAc(b1-3)Gal(b1-4)GlcNAc(b1-3)Gal(b1-4)GlcNAc(b1-3)Gal(b1-4)GlcNAc(b1-2)Man(a1-3)[GlcNAc(b1-3)Gal(b1-4)GlcNAc(b1-3)Gal(b1-4)GlcNAc(b1-3)Gal(b1-4)GlcNAc(b1-3)Gal(b1-4)GlcNAc(b1-2)Man(a1-6)]Man(b1-4)GlcNAc(b1-4)GlcNAc
In short: as §1

[9] = biological target: GlcNAc(b1-3)Gal(b1-4)GlcNAc(b1-3)Gal(b1-4)GlcNAc(b1-3)Gal(b1-4)GlcNAc(b1-3)Gal(b1-4)GlcNAc(b1-2)Man(a1-3)[GlcNAc(b1-3)Gal(b1-4)GlcNAc(b1-3)Gal(b1-4)GlcNAc(b1-3)Gal(b1-4)GlcNAc(b1-3)Gal(b1-4)GlcNAc(b1-2)Man(a1-6)]Man(b1-4)GlcNAc(b1-4)[Fuc(a1-6)]GlcNAc
In short: as §1

GlcNAc(b1-3)GalNAc = biological target: GlcNAc(b1-3)GalNAc
In short: as §1

[10] = biological target: GlcNAc(b1-3)[GlcNAc(b1-4)][GlcNAc(b1-6)]GlcNAc
In short: as §1

GlcNAc3Prop(b1-4)GlcNAc = biological target: GlcNAc3Prop(b1-4)GlcNAc
In short: as §1

[11] = biological target: Neu5Ac(a2-3)Gal(b1-3)GalNAc(b1-3)Gal(a1-4)Gal(b1-4)Glc
In short: as §1

[12] = biological target: Neu5Ac(a2-3)Gal(b1-3)GalNAc(b1-4)[Neu5Ac(a2-8)Neu5Ac(a2-3)]Gal(b1-4)Glc
In short: as §1

[13] = biological target: Neu5Ac(a2-3)Gal(b1-3)[Fuc(a1-4)]GlcNAc
In short: as §1

Neu5Ac(a2-3)Gal(b1-4)Glc = biological target: Neu5Ac(a2-3)Gal(b1-4)Glc
In short: as §1

[14] = biological target: Neu5Ac(a2-3)Gal(b1-4)GlcNAc
In short: as §1

[15] = biological target: Neu5Ac(a2-3)Gal(b1-4)GlcNAc(b1-2)Man(a1-3)[GlcNAc(b1-4)][Neu5Ac(a2-3)Gal(b1-4)GlcNAc(b1-2)Man(a1-6)]Man(b1-4)GlcNAc(b1-4)GlcNAc
In short: as §1

[16] = biological target: Neu5Ac(a2-3)Gal(b1-4)GlcNAc(b1-2)[Neu5Ac(a2-3)Gal(b1-4)GlcNAc(b1-6)]Man(a1-6)[Neu5Ac(a2-3)Gal(b1-4)GlcNAc(b1-2)Man(a1-3)][GlcNAc(b1-4)]Man(b1-4)GlcNAc(b1-4)GlcNAc
In short: as §1

Neu5Ac(a2-6)Gal(b1-4)Glc = biological target: Neu5Ac(a2-6)Gal(b1-4)Glc
In short: as §1

[17] = biological target: Neu5Ac(a2-6)Gal(b1-4)GlcNAc(b1-2)Man(a1-3)[Neu5Ac(a2-3)Gal(b1-4)GlcNAc(b1-2)Man(a1-6)]Man(b1-4)GlcNAc(b1-4)GlcNAc
In short: as §1

[18] = biological target: Neu5Ac(a2-6)Gal(b1-4)GlcNAc(b1-3)Gal(b1-4)GlcNAc(b1-3)Gal(b1-4)GlcNAc(b1-2)Man(a1-3)[Neu5Ac(a2-6)Gal(b1-4)GlcNAc(b1-3)Gal(b1-4)GlcNAc(b1-3)Gal(b1-4)GlcNAc(b1-2)Man(a1-6)]GalNAc
In short: as §1

[19] = biological target: Neu5Ac(a2-6)GalNAc(b1-4)GlcNAc
In short: as §1

[20] = biological target: Neu5Gc(a2-8)Neu5Gc(a2-3)Gal(b1-4)GlcNAc(b1-3)Gal(b1-4)GlcNAc
In short: as §1

B1: rAAL-2 (Agrocybe aegerita) (protein)
chain: MTSNVITQDLPIPVASRGFADIVGFGLDGVVIGRNAVNLQPFLAVKNFAQNAGGWLTTKHVRLIADTTGTGKGDIVGFGNAGVYVSVNNGKNTFADPPKMVIANFGYDAGGWRVEKHLRYLADIRKIGRADIIGFGEKGVLVSRNNGGLNFGPATLVLKDFGYDAGGWRLDRHLRFLADVTGNGHLDIVGFGDKHVFISRNNGDGTFAPAKSVIDNFCIDAGGWKIGDHPRFVADLTGDGTADIIGCGKAGCWVALNNGGGVFGQVKLVINDFGTDKGWQAAKHPRFIADLTGNGRGDVVGFGNAGVYVALNNGDGTFQSAKLVLKDFGVQQGWTVSKHRRFVVDLTGDGCADIIGFGEKETLVSYNDGKGNFGPVKALTNDFSFSGGKWAPETTVCWMANLDSSRH
- glycan array binding signal (z-score) [1]: 6.15
- glycan array binding signal (z-score) [2]: 3.9
- glycan array binding signal (z-score) [3]: -0.068
- glycan array binding signal (z-score) [4]: 4.11
- glycan array binding signal (z-score) [5]: 3.92
- glycan array binding signal (z-score) [6]: 4.05
- glycan array binding signal (z-score) [7]: 4.52
- glycan array binding signal (z-score) [8]: 4.12
- glycan array binding signal (z-score) [9]: 3.97
- glycan array binding signal (z-score) (GlcNAc(b1-3)GalNAc): 0.798
- glycan array binding signal (z-score) [10]: -0.339
- glycan array binding signal (z-score) (GlcNAc3Prop(b1-4)GlcNAc): 0.177
- glycan array binding signal (z-score) [11]: -0.228
- glycan array binding signal (z-score) [12]: -0.103
- glycan array binding signal (z-score) [13]: -0.392
- glycan array binding signal (z-score) (Neu5Ac(a2-3)Gal(b1-4)Glc): -0.151
- glycan array binding signal (z-score) [14]: -0.177
- glycan array binding signal (z-score) [15]: -0.314
- glycan array binding signal (z-score) [16]: -0.33
- glycan array binding signal (z-score) (Neu5Ac(a2-6)Gal(b1-4)Glc): -0.303
- glycan array binding signal (z-score) [17]: -0.237
- glycan array binding signal (z-score) [18]: 0.107
- glycan array binding signal (z-score) [19]: -0.288
- glycan array binding signal (z-score) [20]: -0.178
